Measured values as given in PubChem BioAssay (Tox21).
Inconclusive results are not listed. Active and inactive are the calls of the source. The call rests on the fitted dose curve.

Experiment: qHTS assay to identify small molecule agonists or antagonists of the thyroid stimulating hormone receptor (TSHR) signaling pathway - wild type cell line counter screen (AID 1259384)
Conditions: HEK293 wild type, cAMP HTRF counter-screen; series mostly up to 92.4 µM
Excerpt: U.S. Tox21 Program National Center for Advancing Translational Sciences [NCATS] NIH Chemical Genomics Center [NCGC] U.S. Environmental Protection Agency [EPA] National Institutes of Environmental Health Sciences [NIEHS] National Toxicology Program [NTP] U.S. Food and Drug Administration [FDA] Tox21 Assay Overview: TSHR is the receptor for thyrotropin (thyroid stimulating hormone or TSH), a member of the glycoprotein hormone family. TSH is released by the anterior pituitary gland and is the main regulator of thyroid gland growth and development. Upon binding circulating thyrotropin, a G-protein signal cascade activates adenylyl cyclase and […] cAMP concentration is increased. cAMP is a key second messenger involved extensively in cellular signal transduction pathways associated with the majority of G-protein coupled receptors (GPCRs). The activation of these GPCRs by neurotransmitters, lipids, nucleotides, peptides and hormones results in the activation or the inhibition of plasma membrane-bound adenylate cyclase through heterotrimeric G-proteins. A cell-based TSHR-Hek293 assay can be used to identify TSHR agonists. To eliminate the false positive compounds identified from screening a cell-based TSHR-Hek293 cell line, cAMP assay in a wild type Hek293 cells was used as a counter screening.
Tox21 Assay Protocol Summary: Hek293 cells (wild type) were dispensed at 800 cells/4 uL/well in 1536-well white plates using a Multidrop dispenser. After the assay plates were incubated at a 37 C/5% CO2 incubator for 18 hrs, 23 nL of compounds dissolved in DMSO, positive controls or DMSO only was transferred to the assay plate by a pin tool, followed by 1 ul medium containing Ro20-1724. After 30 min of incubation at room temperature, 2.5 ul/well of cAMP-d2 and 2.5 ul/well of anti-cAMP-cryptate were added respectively into the assay plates using a Flying Reagent Dispenser. The plates were incubated at room temperature for 1 hr. The fluorescence intensity in the plates was measured using an Envision plate reader. Each test compound was measured at 15 concentrations and in triplicates.

Row | Compound | outcome
1 | C[C@]12CC[C@H]3[C@@H](CC[C@@]45O[C@@H]4C(O)=C(C#N)C[C@]35C)[C@@H]1CC[C@@H]2O | inactive
2 | CCCCN(CC)C(=O)SCCC | inactive
3 | [O-][Cl+2]([O-])O | inactive
4 | C1CC2OC2CC1C1CO1 (stereo not given) | inactive
5 | Clc1ccccc1Cl | inactive
6 | CCCCCCCCCCCC#N | inactive
7 | c1ccc(-c2ccccc2)cc1 | inactive
8 | CCc1cccc(C)c1N(C(=O)CCl)C(C)COC (stereo not given) | inactive
9 | Nc1ccc(Oc2ccc(N)cc2)cc1 | inactive
10 | O=[N+]([O-])c1ccccc1 | inactive
11 | Nc1ccc(Cc2ccc(N)cc2)cc1 | inactive
12 | COCCl | inactive
13 | CCCN(CCC)c1c([N+](=O)[O-])cc(C(F)(F)F)cc1[N+](=O)[O-] | inactive
14 | CCOP(=S)(OCC)Oc1cnc2ccccc2n1 | inactive
15 | C#CCN(C)[C@H](C)Cc1ccccc1 | inactive
16 | ClCc1cccnc1 | inactive
17 | CC(Br)C(=O)O (stereo not given) | inactive
18 | O=[N+]([O-])c1ccc(Oc2ccc(Cl)cc2Cl)cc1 | inactive
19 | CN1C(=O)CN=C(c2ccccc2)c2cc(Cl)ccc21 | inactive
20 | Nc1ccc(Br)cc1 | inactive

Row | Compound | outcome
21 | Nc1ccccc1C(=O)O | inactive
22 | Cc1ccc([N+](=O)[O-])cc1C | inactive
23 | OCCN(CCO)CCO | inactive
24 | CC(C)=C[C@@H]1[C@@H](C(=O)OCc2coc(Cc3ccccc3)c2)C1(C)C | inactive
25 | COC(=O)NS(=O)(=O)c1ccc(N)cc1 | inactive
26 | CC(C)N1C(=O)c2ccccc2NS1(=O)=O | inactive
27 | CCCCN(CCCC)SN(C)C(=O)Oc1cccc2c1OC(C)(C)C2 | inactive
28 | CC(=O)C=C(C)C | inactive
29 | [N-]=[N+]=[N-] | inactive
30 | CC1C=[C-]C=C1.[C-]#[O+].[C-]#[O+].[C-]#[O+].[Mn] | inactive
31 | CCNc1nc(NC(C)(C)C)nc(SC)n1 | inactive
32 | c1ccc2c(c1)oc1ccccc12 | inactive
33 | COP(N)(=O)SC (stereo not given) | inactive
34 | O=C1CCCN1 | inactive
35 | CC(C)OC(=O)Nc1cccc(Cl)c1 | inactive
36 | Clc1ccc(Cl)cc1 | inactive
37 | c1ccc2c(c1)Oc1ccccc1O2 | inactive
38 | Cc1cccc([N+](=O)[O-])c1 | inactive
39 | c1ccc(OP(Oc2ccccc2)Oc2ccccc2)cc1 | inactive
40 | O=c1ccc(=O)[nH][nH]1 | inactive
